Compound activity (PubChem BioAssay)
RGS7-Gao = human RGS7-Galphao interaction regulation; P09471; Multiplexed bead flow cytometry, RGS7-Galphao binding; actives lie on both sides; binding response (% of control), % at 10 µM; hit rate 0.35% among 220,000; AID 1439; in the data active = binding response below about 49% or above about 150%; inconclusive = no clear call, values can overlap the other calls; inactive = in between;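 note: fluorescent Galphao held in activated GDP-AlF4 state binding bead-coupled RGS7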
RGS8-Gao = modulates binding of RGS8 to human Galphao; P09471; multiplexed bead flow cytometry; actives lie on both sides; response (percent of control binding), % at 10 µM; hit rate 0.34% among 220,000; AID 1423; in the data active = response below about 60% or above about 140%; inactive = in between;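 note: Galphao activated as the GDP aluminium fluoride complex binding bead-coupled RGS8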
RGS4-Gao reg = modulates binding of RGS4 to human Galphao; P09471; Multiplexed bead flow cytometry; actives lie on both sides; binding response (% of control), % at 10 µM; hit rate 0.33% among 220,000; AID 1415; in the data active = binding response below about 49% or above about 150%; inactive = in between;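 note: fluorescent Galphao activated with aluminum fluoride binding bead-coupled RGS4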
GSH bead fluor = compound fluoresces at 488/530 nm on GSH beads. GSH beads flow cytometry, compound fluorescence 488/530 nm; active compounds read high. fluorescence (KMESF) at 10 µM. hit rate 0.25% among 190,000; in the data active = fluorescence above about 89;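 note: glutathione beads carrying GST-tagged Bcl family fusion proteins plus one bare bead set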
Avidin bead fluor = avidin bead compound fluorescence profile; Avidin beads, compound fluorescence 488/530 nm, flow cytometry; active compounds read high; fluorescence (KMESF) at 10 µM; hit rate 0.38% among 220,000; AID 1775; in the data active = fluorescence above about 47
RGS16-Gao = modulates binding between human RGS16 and Galphao. O15492+P09471. bead-based flow cytometry RGS16-Galphao binding, fluorescence; actives lie on both sides. binding response (% of control), % at 10 µM. hit rate 0.38% among 220,000. AID 1441;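 note: Galphao activated by GDP with aluminum fluoride before binding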
RGS-Gao = modulates binding between human RGS4 and Galphao; multiplexed bead flow cytometry, RGS–Galpha-o binding; shares compounds with RGS16-Gao; hit rate 99% among 1,600; AID 1504; RGS4–Galpha-o binding response, % at 10 µM;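 note: fluorescently labeled Galpha-o bound to GDP with aluminium fluoride binding biotinylated RGS beads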
Biotin-avidin = interferes with biotinylated probe binding to avidin beads. AID 1783. 1,700 tested, under 10 active. shares compounds with RGS16-Gao. streptavidin beads, fluorescein-biotin binding, flow cytometry. inhibition, % at 10 µM;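 active = inhibition above 50%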;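 note: median green fluorescence of gated singlet beads compared with DMSO control wells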
RGS8-Gao single = confirmation of regulators of human RGS8-Galphao interaction; AID 1836; binding response (% of control), % at 10 µM; shares compounds with RGS16-Gao; hit rate 3% among 1,700; bead-based flow cytometry RGS8-Galphao binding, fluorescence; actives lie on both sides; in the data active = binding response below about 72% or above about 130%; inactive = in between;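 note: Galphao activated as GDP AlF4 complex before binding bead RGS8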
RGS7-Gao confirm = confirmation of regulators of human RGS7-Galphao interaction. shares compounds with RGS16-Gao. bead-based flow cytometry RGS7-Galphao binding; actives lie on both sides. response (percent of control binding), % at 10 µM. hit rate 7.8% among 1,700; in the data active = response below about 75% or above about 130%; inactive = in between;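 note: fluorescent Galphao activated with GDP and aluminum fluoride binding bead-coupled RGS7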
RGS16-Gao single = RGS16-Galphao interaction regulation, single point confirmation; hit rate 4% among 1,700; response (% of control binding), % at 10 µM; bead-based flow cytometry, RGS16-Galphao binding; actives lie on both sides; shares compounds with RGS16-Gao; in the data active = response below about 74% or above about 130%; inactive = in between;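 note: Galphao activated as the GDP aluminium fluoride complex binding bead-coupled RGS16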
RGS4-Gao confirm = RGS4-Galphao interaction regulation, single point confirmation | RGS4-Galphao binding, multiplexed bead flow cytometry; actives lie on both sides | AID 1840 | shares compounds with RGS16-Gao | hit rate 4% among 1,700 | binding response (% of control), % at 10 µM; in the data active = binding response below about 74% or above about 130%; inactive = in between
RGS19-Gao single = confirmation of regulators of human RGS19-Galphao interaction; shares compounds with RGS16-Gao; AID 1841; hit rate 5% among 1,700; response (percent of control binding), % at 10 µM; bead-based flow cytometry RGS19-Galphao binding; actives lie on both sides; in the data active = response below about 50% or above about 160%; inactive = in between
Large screens that a line does not name were inactive (follow-up assays come after a bar, where shown); [ ] = remark or other dose. In the library only some 1.2% were active in any assay of this set; here they are far more common. Unless noted, the rule behind the calls is not given here.

Cc1ccc(Nc2nc(N)nc(CN3CCN(Cc4ccc5c(c4)OCO5)CC3)n2)cc1Cl	RGS7-Gao 45, RGS4-Gao reg -9.2 | Biotin-avidin inactive | RGS8-Gao single inactive | RGS7-Gao confirm inactive | RGS16-Gao single inactive | RGS4-Gao confirm inactive | RGS19-Gao single inactive
COC(=O)c1ccc(C)c(NC(=O)Cn2cnc3ccccc3c2=O)c1	none
CCOc1ccc(CCNC(=O)c2cc3sccc3n2C)cc1OCC	RGS8-Gao 142[activator], RGS4-Gao reg 155[activator] | Biotin-avidin inactive | RGS8-Gao single inactive | RGS7-Gao confirm inactive | RGS16-Gao single inactive | RGS4-Gao confirm inactive | RGS19-Gao single inactive
COc1cc(/C=C2\SC(=Nc3c(C)n(C)n(-c4ccccc4)c3=O)NC2=O)ccc1O	none
OC1CCN(c2ncnc3c2nnn3Cc2c(F)cccc2Cl)CC1	RGS7-Gao 152[activator] (no result: Avidin bead fluor, RGS16-Gao) | RGS-Gao 131 | Biotin-avidin inactive | RGS8-Gao single inactive | RGS7-Gao confirm 70 | RGS16-Gao single inactive | RGS4-Gao confirm inactive | RGS19-Gao single inactive
O=C(NCc1ccccn1)[C@H]1C[C@@H]1[C@H](NP(=O)(c1ccccc1)c1ccccc1)c1ccccc1	none
COc1ccc(C)cc1NC(=O)C(Sc1nnc(Nc2cc(C)ccc2OC)s1)c1ccccc1 (stereo not drawn)	RGS7-Gao 7.2, RGS8-Gao 3.4, RGS4-Gao reg 11, RGS16-Gao -13 | Biotin-avidin inactive | RGS8-Gao single inactive | RGS7-Gao confirm inactive | RGS16-Gao single inactive | RGS4-Gao confirm inactive | RGS19-Gao single inactive
CCC(=O)NC(Nc1sc2c(c1C(=O)OC)CCCC2)(C(F)(F)F)C(F)(F)F	none
Oc1oc(-c2ccc(Br)cc2)nc1C=Nc1ccc(Br)cn1	RGS8-Gao 146.3[activator] | RGS-Gao 134.0 | Biotin-avidin inactive | RGS8-Gao single inactive | RGS7-Gao confirm inactive | RGS16-Gao single inactive | RGS4-Gao confirm inactive | RGS19-Gao single inactive
O=c1c2c3c(sc2nc(NCCOCCO)n1Cc1ccco1)CCCCC3	RGS7-Gao inconclusive, RGS8-Gao 46, RGS4-Gao reg 39 (no result: GSH bead fluor) | Biotin-avidin inactive | RGS8-Gao single inactive | RGS7-Gao confirm inactive | RGS16-Gao single inactive | RGS4-Gao confirm inactive | RGS19-Gao single inactive
Cc1ccc(C(=O)C2Oc3ccccc3C3CC(c4ccc(C)cc4)=NN23)cc1 (stereo not drawn)	RGS8-Gao 57 | RGS-Gao 79 | Biotin-avidin inactive | RGS8-Gao single inactive | RGS7-Gao confirm inactive | RGS16-Gao single inactive | RGS4-Gao confirm inactive | RGS19-Gao single inactive
CC1=C(C(=O)OCc2ccccc2)C(c2ccsc2)C(C#N)=C(N)O1 (stereo not drawn)	none
CC1CCCC(NC(=O)COC(=O)Cc2cn3ccsc3n2)C1C (stereo not drawn)	RGS7-Gao -19, RGS8-Gao 3.7, RGS4-Gao reg -58, RGS16-Gao -64 (no result: Avidin bead fluor) | Biotin-avidin inactive | RGS8-Gao single inactive | RGS7-Gao confirm inactive | RGS16-Gao single inactive | RGS4-Gao confirm inactive | RGS19-Gao single inactive
Cc1cccc(C)c1NC(=O)CSC(=O)c1sc2ccccc2c1Cl	RGS7-Gao inconclusive, RGS8-Gao 22, RGS4-Gao reg -6.1, RGS16-Gao -2.1 (no result: GSH bead fluor) | Biotin-avidin inactive | RGS8-Gao single inactive | RGS7-Gao confirm inactive | RGS16-Gao single inactive | RGS4-Gao confirm inactive | RGS19-Gao single inactive
